Columns and labels:
Assay type in all cases: functional
[1] = target: Solute carrier family 2, facilitated glucose transporter member 1 (Homo sapiens) (UniProt P11166); experiment: ST_JUDE_LEISH: Cytotoxicity at 2uM final concentration against transgenic Leishmania Mexicana promastigotes LmGLUT1 that are glucose transport deficient and complemented with the human glucose transporter GLUT1. Activity is measured by DNA content using SYBR green in vitro
[2] = target: Hexose transporter 1 (Plasmodium falciparum) (UniProt O97467); experiment: ST_JUDE_LEISH: Cytotoxicity at 2uM final concentration against transgenic Leishmania Mexicana promastigotes LmPfHT that are glucose transport deficient and complemented with the Plasmodium falciparum hexose transporter. Activity is measured by DNA content using SYBR green in vitro
[3] = target: Glucose transporter (Leishmania mexicana) (UniProt O61059); experiment: ST_JUDE_LEISH: Cytotoxicity at 2uM final concentration against transgenic Leishmania Mexicana promastigotes LmGT2 that are glucose transport deficient and complemented with the L. Mexicana glucose transporter 2. Activity is measured by DNA content using SYBR green in vitro

Solute carrier family 2, facilitated glucose transporter member 1 (Homo sapiens), sequence (P11166 whole entry): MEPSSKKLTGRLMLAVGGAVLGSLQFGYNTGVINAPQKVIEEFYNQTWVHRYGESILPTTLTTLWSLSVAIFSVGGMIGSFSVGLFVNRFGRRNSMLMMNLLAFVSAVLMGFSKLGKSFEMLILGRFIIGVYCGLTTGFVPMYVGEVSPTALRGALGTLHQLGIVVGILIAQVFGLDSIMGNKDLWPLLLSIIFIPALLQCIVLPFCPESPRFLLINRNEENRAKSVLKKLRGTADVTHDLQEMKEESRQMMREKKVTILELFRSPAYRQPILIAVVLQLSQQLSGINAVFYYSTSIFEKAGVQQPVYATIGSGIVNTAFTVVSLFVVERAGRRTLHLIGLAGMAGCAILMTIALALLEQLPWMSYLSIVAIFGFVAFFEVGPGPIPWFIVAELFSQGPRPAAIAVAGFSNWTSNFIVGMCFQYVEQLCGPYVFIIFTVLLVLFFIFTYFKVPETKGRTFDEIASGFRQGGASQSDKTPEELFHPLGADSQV

Compound | inhibition [1] [%] | inhibition [2] [%] | inhibition [3] [%]
CCN(CC)CCN(Cc1ccc(-c2ccc(C(F)(F)F)cc2)cc1)C(=O)Cn1cc(Cc2cnn(C)c2)c(=O)n2nc(-c3ccccc3)cc12 | 4.45 | 4.37 | 4.16
Cc1cc(OCCCN2CCC(NC(=O)c3ccc(Br)cc3)C2)c2ccccc2n1 (stereo unspecified) | 24.3 | 19.2 | 13.4
CC1(C)N=C(N)N=C(N)N1OCc1ccc2ccccc2c1 | 8.29 | 7.22 | 6.67
CN(Cc1cccc(C#N)c1)C1CCN(c2cc(NC(=O)c3cccc(F)c3)ccn2)CC1 | 3.81 | 5.32 | 4.33
Cc1cc(N2CCC(N(C)C)C2)nc(Nc2ccc(Cl)cc2)n1 (stereo unspecified) | 4.11 | 3.16 | 4.87
COc1ccc2nccc([C@@H](O)CN3CCC(NCCOc4cccc(F)c4F)CC3)c2c1 | 4.54 | 4.96 | -0.41
CC(C)N1CCN(C(=O)c2ccc(CNCCCN3CCN(c4cccc(Cl)c4Cl)CC3)s2)CC1 | 1.17 | 1.06 | -0.54
O=C(Nc1ccccc1Cc1ccccc1)c1ccccc1C(F)(F)F | 6.25 | 1.68 | 2.61
O=C(NC1CCN(Cc2ccccc2)CC1)c1ccc2c(=O)n(Cc3ccc(Cl)cc3)c(=S)[nH]c2c1 | 0.69 | -0.17 | 1.31
CCCCCCc1cc(OC)c(OC)cc1C(C)Nc1ccnc2cc(Cl)ccc12 (stereo unspecified) | 8.21 | 5.09 | 0.14
O=C(/C=C/c1ccc(Cl)c(Cl)c1)NCCCCCN1CCCN(C(=O)Nc2ccc(Cl)c(C(F)(F)F)c2)CC1 | -0.86 | -0.33 | -2.37
O=C(NOCCCCOc1ccc(Cl)c(Cl)c1)c1ccccc1 | -2.66 | -2.61 | -1.29
Cc1cc(OCc2ccccc2)c(OCc2ccccc2)cc1C(O)CN(C)Cc1ccccc1 (stereo unspecified) | 0.44 | 1.08 | -0.1
Cc1cnc(Nc2ccccc2)nc1NCCC(=O)Nc1ccccc1 | 6.97 | 8.48 | 3.62
CC(C)(C)c1ccc(NC(=O)c2ccc(CN3CCCN(Cc4cccc(O)c4)CC3)cc2)cc1 | 0.52 | 0.08 | 2.02
COc1ccc2cc(C(C)NC3CCN(c4cccc(NC(=O)c5ccncc5)c4)CC3)ccc2c1 (stereo unspecified) | 0.03 | -0.06 | -1.47
CN(C)CCOc1ccc(N2CCN(CCCCNC(=O)c3ccc(/C=C/c4cc(Cl)cc(Cl)c4)cc3)CC2)cc1 | -0.63 | 0.08 | -0.38
Cc1cccc2nc(-c3ccc(-c4ccc(CNCCCNS(C)(=O)=O)cc4)s3)[nH]c12 | 7.9 | 8.05 | 6.95
Cn1c(CN2CCC(N3CCc4cc(NC(=O)c5ccco5)ccc43)C2)cc2ccccc21 (stereo unspecified) | 5.51 | 4.84 | 5.36

Compound | inhibition [1] [%] | inhibition [2] [%] | inhibition [3] [%]
CCc1ccc(NC(=O)N(CCCN2CCN(C)CC2)Cc2csc(-c3ccc(CNCc4ccccc4)cc3)n2)cc1 | -1.59 | -0.93 | 3.09
O=C(/C=C/c1ccc(Cl)c(Cl)c1)NCCCCN1CCC(c2c[nH]c3ccccc23)CC1 | -2.39 | 0.39 | -0.01
COc1cc2nc(NCC3CCCO3)n3nc(-c4ccccc4)nc3c2cc1OC (stereo unspecified) | 8.44 | 6.19 | 2.53
Cc1cc(=NN=Cc2ccccn2)c2cc(C(F)(F)F)ccc2[nH]1 | -0.43 | -1.03 | -1.17
CS(=O)(=O)Nc1ccc(-c2ccc3ccnc(N)c3c2)cc1 | 7.57 | 7.12 | 6.67
O=C1C(c2ccccc2)=C(Nc2ccc([N+](=O)[O-])cc2)c2ccccc21 | 6.69 | 9.53 | 2.14
O=C(Nc1ccccc1)N(Cc1ccccc1-c1cccc(CNCc2ccc3c(c2)OCO3)c1)C1CCN(Cc2ccccc2)CC1 | -2.93 | -2.6 | -2.56
COc1ccc2c(c1)CC(C)(C)NC2CCCCCCCCC1NC(C)(C)Cc2cc(OC)ccc21 (stereo unspecified) | 2.26 | 2.26 | 0.77
CCOc1ccc(-c2nc(NC(=O)Cc3cccc(OC)c3)sc2C)cc1 | 5.17 | 7.92 | -0.61
O=C(C=Cc1ccc(Cl)c(Cl)c1)NCCCCCN1CCC(CCCNS(=O)(=O)c2ccc(Br)cc2)CC1 | 3.69 | -0.68 | 4.73
CC(C)CCNC(=N)Nc1ccc(OCCCOc2ccc(NC(=N)NCCC(C)C)cc2)cc1 | 0.62 | -1.4 | -0.91
COc1ccc2nccc([C@@H](O)CN3CCC(NCc4cc5cccc(O)c5c(=O)[nH]4)CC3)c2c1 | 13.7 | 31.5 | 1.42
Cc1cc(N(C)C)nc(Nc2ccc(NC(=O)c3cccc(F)c3)cc2)n1 | 3.36 | 10.1 | 3.75
O=C(NCCN1CCOCC1)c1ccc(O)c(-c2cccc(C(F)(F)F)c2)c1 | 0.48 | 1.53 | 2.43
CC(C)CCn1c(Sc2ccc([N+](=O)[O-])cc2C(F)(F)F)nnc1-c1ccccc1Cl | 1.8 | 1.95 | 2.26
Nc1c2c(nc3ccc(NC(=O)Cc4ccccc4)cc13)CCCC2 | 4.09 | 5.7 | 6.71
O=C1OC2(CCN(C(=O)c3ccc(-n4cnnn4)cc3)CC2)CN1Cc1ccc(Cl)c(Cl)c1 | 2.26 | 3.05 | 5.35
COc1ccc2nccc([C@@H](O)CN3CCC(NC(=O)C(c4cc5ccccc5s4)N4CC(C)OC(C)C4)CC3)c2c1 (stereo partly specified) | 4.19 | 2.81 | 3.57

Source: ChEMBL document CHEMBL3433997, “St. Jude Leishmania screening dataset” (2016)
